High-throughput results as filed in PubChem.
JMJD2A Tudor – qHTS Assay for Inhibitors of JMJD2A-Tudor Domain; Lysine-specific demethylase 4A (Homo sapiens), O75164; AlphaScreen JMJD2A-Tudor / H3K4me3 peptide binding; Potency, µM (series often up to 114 µM), hits mostly inhibitors; 390,000 tested, 4.4% active; AID 504339, 2011; further: nearly all actives have a fitted effect of over 50% in size
PI5P4K alpha inh – qHTS for Inhibitors of phosphatidylinositol 5-phosphate 4-kinase (PI5P4K). max response, %. AID 652105, 2013. 330,000 tested, 1.2% active. Phosphatidylinositol 5-phosphate 4-kinase type-2 alpha (Homo sapiens), P48426. PI5P4Kalpha enzyme, ADP-Glo luminescence, 60 min; active compounds read low; active means max response of -50% or lower; inconclusive means between -30% and -50%; inactive means -30% or higher; further: value at the top dose of about 77 µM
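PI5P4Kalpha ADP-Glo assay; 5 microM ATP final; 60 min RT reaction; HEPES pH 7.4/EGTA/CHAPS, 5% DMSO; controls lacking substrate or enzyme; luminescent end-point.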
PLK1 PBD block – qHTS for Inhibitors of PLK1-PDB (polo-like kinase 1 - polo-box domain): Primary Screen. Serine/threonine-protein kinase PLK1 (Homo sapiens), P53350. Plk1 PBD binding of FITC phosphopeptide, fluorescence polarization. Potency, µM, most hits filed as inhibitors. 360,000 tested, 2.8% active. AID 720504, 2013; further: series mostly up to about 57 µM; nearly all actives have a fitted effect of over 65% in size
BAZ2B block – qHTS Assay for Inhibitors of BAZ2B | 360,000 tested, 4.4% active | Bromodomain adjacent to zinc finger domain protein 2B (Homo sapiens), Q9UIF8 | AlphaScreen BAZ2B-H3K14Ac peptide displacement | Potency, µM (top dose mostly 114 µM), most hits filed as inhibitors; further: nearly all actives have a fitted effect of over 60% in size
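BAZ2B 50 nM plus b-H3(5-23)K14Ac 50 nM, PBS pH 7.4/0.01% Tween-20, 30 min RT; compound added (max 110 uM), 30 min RT; streptavidin donor/Ni-chelate acceptor beads 10 ug/mL final, 20 min dark; AlphaScreen read.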
G9a block – qHTS Assay for Inhibitors of Histone Lysine Methyltransferase G9a; G9a H3K9 monomethylation, AlphaScreen, 2 h; 350,000 tested, 8.8% active; Potency, µM (highest dose often 102 µM), actives largely listed as inhibitors; Histone-lysine N-methyltransferase EHMT2 (Homo sapiens), Q96KQ7; further: nearly all actives have a fitted effect of over 75% in size
Target sequence (Q96KQ7 913-1193 limits assumed): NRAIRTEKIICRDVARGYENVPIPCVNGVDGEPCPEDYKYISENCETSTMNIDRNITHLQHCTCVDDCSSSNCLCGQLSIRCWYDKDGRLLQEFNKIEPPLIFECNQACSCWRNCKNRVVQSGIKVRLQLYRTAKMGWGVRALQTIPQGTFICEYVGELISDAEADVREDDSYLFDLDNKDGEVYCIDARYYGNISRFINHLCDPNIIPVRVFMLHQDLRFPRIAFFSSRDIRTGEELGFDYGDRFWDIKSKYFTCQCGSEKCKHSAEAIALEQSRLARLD
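G9a (20 nM) preincubated 15 min RT with compounds, then 500 nM biotinylated H3K9 peptide and 20 uM SAM added; 2 h RT reaction. Monomethyl-H3K9 product detected by AlphaScreen with anti-H3K9me1 antibody, streptavidin donor and anti-rabbit IgG acceptor beads.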
HP1b binding inh – HTS for Inhibitors of HP1-beta Chromodomain Interactions with Methylated Histone Tails; AlphaScreen HP1-beta / biotin-H3K9me3 peptide binding; Potency, µM (series often up to 114 µM), hits mostly inhibitors; 390,000 tested, 0.56% active; AID 540317, 2011; further: nearly all actives have a fitted effect of over 70% in size
Target sequence (P83916 whole entry, looked up): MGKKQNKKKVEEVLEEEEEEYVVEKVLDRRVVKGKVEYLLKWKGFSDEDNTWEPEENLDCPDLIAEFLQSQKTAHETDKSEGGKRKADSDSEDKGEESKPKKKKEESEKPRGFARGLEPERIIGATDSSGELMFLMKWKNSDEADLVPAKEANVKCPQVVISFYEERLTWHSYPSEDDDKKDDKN
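HP1-beta protein (50 nM final) preincubated 30 min at room temperature with biotinylated H3(1-18)K9me3 peptide (50 nM) in PBS pH 7.4, 0.01% Tween-20, then compound added for 30 min. AlphaScreen streptavidin donor/nickel chelate acceptor beads (10 ug/mL final), 30 min dark, luminescence read.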
Hits are given with their value; n = inactive; u = inconclusive; x = not tested or not shown; [ ] = dose if it differs, or a comment. Most compounds without a hit are left out; they make up all but 12% or so of the library. Unless noted, the call rests on the fitted dose curve; in most records, active means well fitted curve in the direction sought with a large enough effect; inconclusive means small, poorly fitted or top-dose-only effect, or another doubt; inactive means no such curve, though single readings can be large; an effect the other way counts as inactive or inconclusive.

SMILES	JMJD2A Tudor	PI5P4K alpha inh	PLK1 PBD block	BAZ2B block	G9a block	HP1b binding inh
O=C(O)c1ccc(Sc2ccccn2)c([N+](=O)[O-])c1	n	n	n	u	u	n
COC(=O)Cc1csc(NCc2ccccc2)n1	n	n	n	n	n	n
Cc1csc(=Nc2ccccc2)n1C	n	n	n	50µM	u	n
Cn1c(C(=O)N2CCN(c3ncccn3)CC2)cc2c(=O)n(C)c3ccccc3c21	n	n	n	n	45µM	n
COc1cc(NS(C)(=O)=O)ccc1Nc1c2ccccc2nc2ccccc12	u	n	n	u	12µM	n
CCC(C)N(C(=O)COC(=O)CNC(=O)c1sc2ccccc2c1Cl)C1CCS(=O)(=O)C1 (configuration not stated)	n	n	n	n	x	n
O=C(CN1C2=NCCCN2c2ccccc21)c1cccc(Br)c1	u	n	24µM	n	u	u
CN(C)c1ccc(NC(=O)C[n+]2ccccc2)cc1	u	n	n	n	50µM	n
Cc1ccc(S(=O)(=O)/N=C(/c2ccccc2)N(C)c2ccc(O)cc2)cc1	n	n	n	n	n	n
NC(=O)NNc1ccccc1	x	x	x	x	n	x
Nc1ccc(-c2nc3ccccc3[nH]2)cc1	n	n	n	n	n	n
Cc1cc(=O)[nH]c(SCC(=O)OCc2ccccc2)c1C#N	u	u	21µM	n	n[0.501 µM]	n
CCOc1ccccc1NC(=O)C(NCC1(N2CCCCC2)CCCCC1)c1ccccc1 (configuration not stated)	79.4µM	n	n	79.4µM	n	n
CCn1c(-c2ccc(C(C)(C)C)cc2)n[nH]c1=S	45µM	n	n	n	0.56µM	n
Cc1ccc(C2=Nn3c(COc4ccc(Cl)cc4)nnc3SC2CC(=O)O)cc1 (configuration not stated)	n	n	u	u	39.8µM	n
CC(C)[C@H](Nc1ccc(C(F)(F)F)cc1[N+](=O)[O-])C(=O)O	n	n	n	n	x	n
CCOC(=O)N1CCC(N2CCN(c3ccccc3)CC2)CC1	n	n	n	n	n	n
CCOC(=O)CC(=O)CSc1nc2ccccc2c(=O)n1CCc1ccccc1	n	x	x	n	n	n
COc1cc(C(=O)C(=O)c2cc(OC)c(O)c(OC)c2)cc(OC)c1O	n	n	n	n	44.7µM	n
O=C1CCC(C(=O)OCc2cc(Cl)ccc2OC(F)F)N1 (configuration not stated)	40µM	n	27µM	n	n	n
CC(=O)c1ccc(-c2cc(C3C4C=CCC(C)C4C(=O)N3Cc3ccccc3)ccc2F)cc1 (configuration not stated)	n	x	x	x	x	n
COc1ccc(C)cc1NC(=O)NCc1ccc2c(c1)CCN2C(=O)c1ccccc1	n	x	x	n	n	n
Clc1ccccc1N1CCN(Cc2ccc(Br)o2)CC1	25µM	n	n	x	x	n
CC(C)(C)OC(=O)[C@H](CCCCN)NC(=O)c1nc[nH]c1C(=O)N[C@@H](CCCCN)C(=O)OC(C)(C)C	50.1µM	n	u	x	x	n
CCOC(=O)c1c(NC(=O)c2ccccc2Cl)sc2c1CCCC2	n	x	x	n	n	n
SMILES	JMJD2A Tudor	PI5P4K alpha inh	PLK1 PBD block	BAZ2B block	G9a block	HP1b binding inh
CCOC(=O)Cc1csc(NC(=O)c2ccc(NC(C)=O)cc2)n1	20µM	n	n	n	u	n
C=CCNCCOc1ccc(C)cc1[N+](=O)[O-]	50µM	n	n	40µM	x	u
CCN(CC(=O)NC1CCS(=O)(=O)C1)C(=O)c1ccc(OC)c([N+](=O)[O-])c1 (configuration not stated)	n	n	n	n	n[12.7 µM]	n
S=C(NCc1ccccc1)N1CCn2cccc2C1c1ccncc1 (configuration not stated)	n	n	17µM	u	u	n
O=C(COc1ccc(Cl)cc1Cl)NCCSc1ccc(Cl)cc1	u	n	2.99µM	n	n	n
Cc1ccc(S(=O)(=O)N2CCN(C(=O)CCc3c[nH]c4ccccc34)CC2)cc1	n	n	n	n	n	n
Cc1cc(C)n2cc(CSc3nnnn3-c3ccccc3)nc2n1	n	n	n	n	n	n
Cc1cc2ccccn2c1C(=O)c1ccc(C#N)cc1	n	n	n	u	u	n
COCCCN(C(=S)Nc1c(C)cc(C)cc1C)C(C)c1ccccn1 (configuration not stated)	n	n	23.8µM	n	39.8µM	n
Cn1c(C(=O)NC2CCCC2)cc2c(=O)n(C)c3ccccc3c21	u	n	30µM	n	n	n
CSc1ccc(S(=O)(=O)NCC(=O)OCC(=O)N2CCCC2=O)cc1[N+](=O)[O-]	n	n	n	n	u	n
Cc1ccc(Cl)cc1N1CCN(C(=O)c2c(C)oc3ncnc(N4CCOCC4)c23)CC1	n	x	x	n	n	n
Cc1cc(OCC(=O)N(Cc2ccc(N(C)C)cc2)C2CCS(=O)(=O)C2)cc(C)c1Cl (configuration not stated)	40µM	x	x	10µM	u	n
COc1ccc(NC(=O)CN(C)CC(=O)NCc2ccc(C)cc2)cc1	n	n	n	n	n[12.7 µM]	n
C/C(=N\Nc1nc(C)cc(=O)[nH]1)C1CC1	18µM	n	n	n	7.9µM	n
CCOC(=O)c1c(-c2ccc(C)o2)csc1NC(=O)CN1CCOCC1	u	n	n	u	50µM	n
COc1ccc(NC(=O)CSc2nnc(NC(=O)c3ccccc3C(=O)O)s2)cc1	50µM	n	17µM	n	u	n
N#C/C(=C/c1ccc(F)cc1)C(N)=S	n	n	30µM	n	5.6µM	n
COc1ccc(NC(=O)CN(c2ccc(C)cc2)S(=O)(=O)c2cccc3nonc23)cc1OC	n	x	x	x	u	n
CCc1ccc(NC(=O)CSC2=Nc3ccccc3C3=NC(CC(=O)NCc4ccc5c(c4)OCO5)C(=O)N23)cc1 (configuration not stated)	n	x	x	n	n	n
COc1cccc(NC(=S)NNC(=O)c2c([N+](=O)[O-])c(C)nn2C)c1	n	x	n	n	n	n
Cc1ccc(F)cc1NC(=O)COC(=O)COc1ccc(C#N)cc1	n	n	n	n	n[0.501 µM]	n
